Measured values: the supplement of paper PMC8975748
Counter-ions that a name gives are not always drawn. ± gives the standard deviation of the averaged measurements.

Assays:
[1] = system: Saccharomyces cerevisiae BY4741 SeMeCo community; assay: mean cell size (pixel area) (pixels); higher = larger cells; conditions: 10 µM; 24 h; SM minimal medium
Outline: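 Mean cell pixel area per well was measured in a four-plasmid fluorescent community of Saccharomyces cerevisiae BY4741, where every plasmid complements one auxotrophy and carries a fluorescent marker. Cells from an overnight preculture at OD600 = 1.0 were diluted to OD600 = 0.3 and dispensed at 70 µl into 384-well plates acoustically predosed with drug to a final 10 µM in SM medium. Incubation lasted 24 h, followed by paraformaldehyde fixation, automated confocal imaging and analysis in Harmony. Reported figures are averaged over 3 replicates. Same SeMeCo high-content imaging drug screen: Selleck FDA-approved drugs at 10 µM, 24 h in SM medium, 384-well plates, 3 replicates.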

[2] = system: Saccharomyces cerevisiae BY4741 SeMeCo community; assay: z-score of prototroph abundance vs DMSO median; higher = larger share of this subpopulation than in DMSO controls; conditions: 10 µM; 24 h; SM minimal medium; subpopulation (auxotrophy): Prototroph
Outline: (§1)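 Cells of a Saccharomyces cerevisiae BY4741 community, carrying four plasmids that each restored one auxotrophy and encoded a distinct fluorescent protein, were pre-grown overnight to OD600 1.0 and diluted to 0.3. A 70 µl volume was added to 384-well plates acoustically predosed with library drugs (10 µM final) and grown 24 h in minimal SM medium. After paraformaldehyde fixation, automated confocal microscopy was used, with single-auxotroph fluorescent strains for thresholds and autofluorescence correction. The abundance of each subpopulation was scored as a z-score against the vehicle-well median.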

[3] = system: Saccharomyces cerevisiae BY4741 SeMeCo community; assay: z-score of subpopulation abundance vs DMSO median, subpopulation auxotrophic for M; higher = larger share of this subpopulation than in DMSO controls; conditions: 10 µM; 24 h; SM minimal medium; subpopulation (auxotrophy): M
Outline: as §1

[4] = system: Saccharomyces cerevisiae BY4741 SeMeCo community; assay: z-score of subpopulation abundance vs DMSO median, subpopulation auxotrophic for L; higher = larger share of this subpopulation than in DMSO controls; conditions: 10 µM; 24 h; SM minimal medium; subpopulation (auxotrophy): L
Outline: as §1

[5] = system: Saccharomyces cerevisiae BY4741 SeMeCo community; assay: z-score of subpopulation abundance vs DMSO median, subpopulation auxotrophic for U; higher = larger share of this subpopulation than in DMSO controls; conditions: 10 µM; 24 h; SM minimal medium; subpopulation (auxotrophy): U
Outline: as §1

[6] = system: Saccharomyces cerevisiae BY4741 SeMeCo community; assay: z-score of subpopulation abundance vs DMSO median, subpopulation auxotrophic for LM; higher = larger share of this subpopulation than in DMSO controls; conditions: 10 µM; 24 h; SM minimal medium; subpopulation (auxotrophy): LM
Outline: as §1

[7] = system: Saccharomyces cerevisiae BY4741 SeMeCo community; assay: z-score of subpopulation abundance vs DMSO median, subpopulation auxotrophic for HU; higher = larger share of this subpopulation than in DMSO controls; conditions: 10 µM; 24 h; SM minimal medium; subpopulation (auxotrophy): HU
Outline: as §1

[8] = system: Saccharomyces cerevisiae BY4741 SeMeCo community; assay: z-score of subpopulation abundance vs DMSO median, subpopulation auxotrophic for UM; higher = larger share of this subpopulation than in DMSO controls; conditions: 10 µM; 24 h; SM minimal medium; subpopulation (auxotrophy): UM
Outline: as §1

[9] = system: Saccharomyces cerevisiae BY4741 SeMeCo community; assay: z-score of subpopulation abundance vs DMSO median, subpopulation auxotrophic for HL; higher = larger share of this subpopulation than in DMSO controls; conditions: 10 µM; 24 h; SM minimal medium; subpopulation (auxotrophy): HL
Outline: as §1

[10] = system: Saccharomyces cerevisiae BY4741 SeMeCo community; assay: z-score of subpopulation abundance vs DMSO median, subpopulation auxotrophic for HLU; higher = larger share of this subpopulation than in DMSO controls; conditions: 10 µM; 24 h; SM minimal medium; subpopulation (auxotrophy): HLU
Outline: as §1

[11] = system: Saccharomyces cerevisiae BY4741 SeMeCo community; assay: z-score of subpopulation abundance vs DMSO median, subpopulation auxotrophic for HLM; higher = larger share of this subpopulation than in DMSO controls; conditions: 10 µM; 24 h; SM minimal medium; subpopulation (auxotrophy): HLM
Outline: as §1

[12] = system: Saccharomyces cerevisiae BY4741 SeMeCo community; assay: z-score of subpopulation abundance vs DMSO median, subpopulation auxotrophic for HUM; higher = larger share of this subpopulation than in DMSO controls; conditions: 10 µM; 24 h; SM minimal medium; subpopulation (auxotrophy): HUM
Outline: as §1

[13] = system: Saccharomyces cerevisiae BY4741 SeMeCo community; assay: z-score of subpopulation abundance vs DMSO median, subpopulation auxotrophic for LUM; higher = larger share of this subpopulation than in DMSO controls; conditions: 10 µM; 24 h; SM minimal medium; subpopulation (auxotrophy): LUM
Outline: as §1

[14] = system: Saccharomyces cerevisiae BY4741 SeMeCo community; assay: z-score of subpopulation abundance vs DMSO median, subpopulation auxotrophic for HLUM; higher = larger share of this subpopulation than in DMSO controls; conditions: 10 µM; 24 h; SM minimal medium; subpopulation (auxotrophy): HLUM
Outline: as §1

[15] = system: Saccharomyces cerevisiae BY4741 SeMeCo community; assay: z-score of subpopulation abundance vs DMSO median, subpopulation auxotrophic for H; higher = larger share of this subpopulation than in DMSO controls; conditions: 10 µM; 24 h; SM minimal medium; subpopulation (auxotrophy): H
Outline: as §1

[16] = system: Saccharomyces cerevisiae BY4741 SeMeCo community; assay: z-score of subpopulation abundance vs DMSO median, subpopulation auxotrophic for HM; higher = larger share of this subpopulation than in DMSO controls; conditions: 10 µM; 24 h; SM minimal medium; subpopulation (auxotrophy): HM
Outline: as §1

Compound | mean cell size [1] | z-score of prototroph abundance [2] | z-score of subpopulation abundance [3] | z-score of subpopulation abundance [4] | z-score of subpopulation abundance [5] | z-score of subpopulation abundance [6] | z-score of subpopulation abundance [7] | z-score of subpopulation abundance [8] | z-score of subpopulation abundance [9] | z-score of subpopulation abundance [10] | z-score of subpopulation abundance [11] | z-score of subpopulation abundance [12] | z-score of subpopulation abundance [13] | z-score of subpopulation abundance [14] | z-score of subpopulation abundance [15] | z-score of subpopulation abundance [16]
CC(C)[N+]1(C)[C@@H]2CC[C@H]1C[C@@H](OC(=O)C(CO)c1ccccc1)C2 (some centres undefined) [Ipratropium Bromide] | 12.4 ± 0.27 | 0.41 | -0.02 | 0.58 | -0.33 | 0.93 | -0.22 | -0.31 | -0.04 | -0.02 | -0.71 | -0.65 | -0.28 | 0.07 |  | 
CCCCN1CCCCC1C(=O)Nc1c(C)cccc1C (centres undefined) [Bupivacaine HCl] | 12.48 ± 0.1 |  | 0.05 | -0.57 | 0.36 |  | -0.26 | 0.27 | -0.36 | -0.41 | 0.32 | -0.41 | -0.72 | -0.67 | 0.67 | 0.01
CCOc1ccc2nc3cc(N)ccc3c(N)c2c1 [Ethacridine lactate monohydrate] | 12.86 ± 0.11 | 3.33 | 5.99 | 1.84 | -8.13 | 4.18 | -8.09 | -9.56 | 3.54 | -4.38 | 5.56 |  | -5.24 | -2.52 | 4.4 | 5.32
CCOC(=O)C1=C(COCCN)NC(C)=C(C(=O)OC)[C@@H]1c1ccccc1Cl [Levamlodipine] | 12.5 ± 0.2 | 3.33 | 5.72 | 1.13 | -7.34 | 3.35 |  | -8.09 | 2.19 | -3.25 | 1.82 |  | -4.52 | -1.12 | 2.66 | 4.13
C[N+]1(C)CCC(=C(c2ccccc2)c2ccccc2)CC1 [Diphemanil Methylsulfate] | 12.6 ± 0.23 | -0.15 | 1.5 | -0.56 | 0 | 0.34 |  | 0.25 | -0.17 | -0.19 | -0.02 | 0.68 | 0.41 |  | -0.27 | 0.58
CC1(C)[C@H](C(=O)O)N2C(=O)C[C@H]2S1(=O)=O [Sulbactam sodium] | 12.54 ± 0.013 | -0.92 | 0.51 | -0.23 |  | -0.08 | 1.1 | 1.22 | 0.14 | 0.64 | -0.2 | 1.25 | 0.21 |  | -0.33 | 0.23
CCn1cc(C(=O)O)c(=O)c2cc(F)c(N3CCN(C)CC3)cc21 [Pefloxacin Mesylate Dihydrate] | 12.7 ± 0.14 | -0.64 | 1.25 | -0.36 | 0.5 | -0.32 | 0.28 | 0.05 | 0.3 | 0.03 |  | -0.06 | -0.46 | -0.42 | 0.39 | 0.71
C[C@]1(Cn2ccnn2)[C@H](C(=O)O)N2C(=O)C[C@H]2S1(=O)=O [Tazobactam] | 12.4 ± 0.26 | -0.17 | -0.32 | -0.56 | 0.75 | -0.39 | 0.31 | 0.66 | -0.38 | 0.12 | -0.56 |  | 0.22 | 0.69 | -1.1 | -0.74
O=C(CCCN1CCN(c2ccccn2)CC1)c1ccc(F)cc1 [Azaperone] | 12.29 ± 0.072 | -0.1 | 0 | 0.29 | 0.07 | 0.61 | 0.16 | 0.85 | -0.42 | -0.03 | -0.5 | 1.31 |  | 0.31 | -0.28 | 
CCCCCCCCCCCCCCCCOP(=O)([O-])OCC[N+](C)(C)C [Miltefosine] | 7.76 ± 0.26 |  | -7.93 | -5.76 | -5.15 | -4.09 | 1.54 | 31.2 | 3.75 | 0.88 | 15.6 | 142 | 20.4 | 161 | -10.2 | 
O=C(c1ccc(OCCN2CCCCC2)cc1)c1c(-c2ccc(O)cc2)sc2cc(O)ccc12 [Raloxifene] |  |  | -0.22 | 1.05 | -1.73 | 0.49 | -1.39 | -1.32 | 0.96 | 0.52 | 0.78 | -0.2 | -0.37 |  | 1.48 | 0.02
CCC(C)(Oc1ccc(C2(c3ccc(OC(C)(CC)C(=O)O)cc3)CCCCC2)cc1)C(=O)O (centres undefined) [Clinofibrate] | 13.24 ± 0.13 | 0.14 | 0.41 | -2.3 | 0.34 |  | 0.11 | -2.08 | -0.48 | 0.73 | 2.85 | -0.82 |  | 0.45 |  | -0.03
CCCCCC(=O)O[C@]1(C(C)=O)CC[C@H]2[C@@H]3CCC4=CC(=O)CC[C@]4(C)[C@H]3CC[C@@]21C [Hydroxyprogesterone caproate] | 12.47 ± 0.039 |  | 0.22 | 1.21 | -0.21 | 1.5 | 1.19 | 0.42 | 1.2 | 0.62 |  | 1.38 | 1.15 | 0.74 | 1.49 | 1.31
Cc1cccc(Nc2ccccc2C(=O)O)c1C [Mefenamic Acid] | 12.4 ± 0.21 | 0.48 | 0.15 | 0.31 |  | 0.12 | 0.29 | -0.74 | 0.24 | -0.38 | -0.42 | -0.64 | -0.45 |  | -0.41 | -0.11
C=C1c2cccc(O)c2C(O)=C2C(=O)[C@]3(O)C(O)=C(C(N)=O)C(=O)[C@@H](N(C)C)[C@@H]3[C@@H](O)[C@H]12 [Methacycline HCl] |  | 0.09 | 0.2 | 1.08 | -0.83 | 0.5 | -0.49 | -0.59 | 1.43 | -0.87 | 0.92 |  | -0.23 |  | 2.58 | 
